Data on 35 molecules can be found in PubChem BioAssay.

SMILES strings stand for the structures.

Holding throughout (test): Peg3 promoter luciferase inhibitors, potency, dose response, cell-based, HeLa, CREF/GAPDH counter-screen panel (AID 624167)
(The purpose of a counterscreen is to sort out artefacts and off-target activity.)

Assay [1] addresses PEG-3 (UniProt Q6IN02). The following applies: CREF/GAPDH counter-screens; HeLa PEG-Prom luciferase reporter, overnight, run 1, dose range 1, at 100 µM (top of the series) unless noted.
In assay [2] the target is PEG-3 (UniProt Q6IN02). To be noted: CREF/GAPDH counter-screens; HeLa PEG-Prom luciferase reporter, overnight, run 2, dose range 1, at 100 µM (top of the series) unless noted.
Sequence of PEG-3 (Q6IN02 whole entry, looked up): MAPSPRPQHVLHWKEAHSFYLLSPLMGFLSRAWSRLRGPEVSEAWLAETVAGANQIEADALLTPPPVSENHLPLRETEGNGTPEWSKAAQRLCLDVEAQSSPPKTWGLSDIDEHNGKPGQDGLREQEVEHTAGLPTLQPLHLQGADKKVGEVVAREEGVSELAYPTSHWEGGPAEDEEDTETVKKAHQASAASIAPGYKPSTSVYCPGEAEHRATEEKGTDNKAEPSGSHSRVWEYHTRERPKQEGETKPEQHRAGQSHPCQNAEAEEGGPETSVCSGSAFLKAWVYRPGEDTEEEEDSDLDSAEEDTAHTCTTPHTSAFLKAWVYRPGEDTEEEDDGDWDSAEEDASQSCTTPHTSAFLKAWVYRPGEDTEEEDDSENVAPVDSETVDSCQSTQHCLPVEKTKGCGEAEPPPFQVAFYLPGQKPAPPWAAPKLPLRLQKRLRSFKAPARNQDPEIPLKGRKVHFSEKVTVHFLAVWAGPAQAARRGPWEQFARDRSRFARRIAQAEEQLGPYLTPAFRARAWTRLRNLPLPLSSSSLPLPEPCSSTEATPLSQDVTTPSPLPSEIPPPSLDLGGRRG
Assay [3] concerns Rat fibroblasts (CREF). To be noted: CREF/GAPDH counter-screens; run 1, dose range 1, at 100 µM (top of the series).
Assay [4] relates to Rat fibroblasts (CREF). To be noted: CREF/GAPDH counter-screens; run 2, dose range 1, at 100 µM (top of the series).

Regarding `Cc1c(C)c2ccc(OCC(=O)Nc3ccccn3)c(C)c2oc1=O`, the inhibition with PEG-3 [1] was 99.2%; with PEG-3 [2], 93.2%; in the assay with Rat fibroblasts (CREF) [3], 98.5%; with Rat fibroblasts (CREF) [4], 97.8%.
Take `COc1ccc(/C=C2/CCCC(CN(C)C)C2=O)cc1` (stereo not given): the inhibition with PEG-3 [1] was determined as 99.5%; in the assay with PEG-3 [2], 98.8%; with Rat fibroblasts (CREF) [3] it was 95.5%; with Rat fibroblasts (CREF) [4], 68.5%.
Turning to `CC1CCCN(c2ncnc3c2cnn3-c2ccc(Cl)cc2)C1` (stereo not given), the inhibition worked out at 98.9% with PEG-3 [1], 98% in the assay with PEG-3 [2], 94% with Rat fibroblasts (CREF) [3] and 96.6% in the assay with Rat fibroblasts (CREF) [4].
Take `O=C(Nc1nc2cc3c(cc2s1)OCCO3)C1=COCCO1`: the inhibition with PEG-3 [1] was determined as 99.1%; in the assay with PEG-3 [2], 98%; with Rat fibroblasts (CREF) [3], 95.3%; in the assay with Rat fibroblasts (CREF) [4], 97%.
On the same counts, the results for `O=C(Nc1cccc(C(=O)O)c1)Nc1ccc2c(c1)OCO2` are 95.9%, 94.8%, 84.8% and 85.5%.
`CC(=O)c1sc2c(c1OC(=O)c1ccc(Cl)cc1Cl)c(=O)n(-c1ccccc1)c(=S)n2-c1ccccc1`: the inhibition with PEG-3 [1] was found to be 82.6%; with PEG-3 [2], 96.3%; with Rat fibroblasts (CREF) [3] it was 14.9%; with Rat fibroblasts (CREF) [4], 61.6%.
In the same order, the values of `COc1cc(SC)ccc1C(=O)Nc1ncc(C)s1` are 95.5%, 98.2%, 97.8% and 97.3%.
With `O=[N+]([O-])c1ccc(S(=O)(=O)c2ccccc2)nc1`, the inhibition with PEG-3 [1] was found to be 99.3%; in the assay with PEG-3 [2], 101%; in the assay on Rat fibroblasts (CREF) [3], 99.3%; with Rat fibroblasts (CREF) [4] it was 98.6%.
Turning to `Cc1ccccc1OCC(=O)Nc1cccc(C(=O)O)c1`, the inhibition with PEG-3 [1] is 99.1%; with PEG-3 [2], 95.1%; in the assay on Rat fibroblasts (CREF) [3], 95.9%; in the assay on Rat fibroblasts (CREF) [4], 68.4%.
As to `O=C(Nc1ncc([N+](=O)[O-])s1)c1ccc2c(c1)OCO2`, the inhibition came out at 96.1% with PEG-3 [1], 89.6% with PEG-3 [2], 91.5% in the assay with Rat fibroblasts (CREF) [3] and 91.7% in the assay with Rat fibroblasts (CREF) [4].
In the same order, the values of `O=C(CNCCC1=CCCCC1)Nc1ccc(N2CCCCCC2)cc1` are 102%, 102%, 99.4% and 100%.
On the same counts, the results for `Cc1ccc(C(=O)CN2C(=O)c3ccccc3S2(=O)=O)cc1` are 93.5%, 92.4%, 87.2% and 87.5%.
For `O=c1c2ccccc2sc2nc(CCl)nn12`, the inhibition with PEG-3 [1] was 102%; with PEG-3 [2] it was 102%; with Rat fibroblasts (CREF) [3] it was -2.66%; in the assay on Rat fibroblasts (CREF) [4], 33.8%.
As for `CN(C)c1ccc(/C=C2\SC(=O)N(CCc3nnc(N)s3)C2=O)cc1`, the inhibition with PEG-3 [1] worked out at 62%; with PEG-3 [2] it was 77.4%; in the assay on Rat fibroblasts (CREF) [3] it was 83%; with Rat fibroblasts (CREF) [4], 82.3%.
In the same order, the values of `O=C1C(Cl)=C(Nc2ccccc2)C(=O)c2ccccc21` are 102%, 101%, 96.9% and 99.8%.
In the case of `COc1ccc(CCN2C(=O)C=CC2=O)cc1OC`, the inhibition with PEG-3 [1] was found to be 102%; in the assay with PEG-3 [2] it was 101%; in the assay with Rat fibroblasts (CREF) [3], 99.5%; in the assay on Rat fibroblasts (CREF) [4] it was 98.6%.
On the same counts, the results for `Cc1nc(-c2ccc(NC(=O)c3ccco3)cc2)cs1` are 98.9%, 99.3%, 93.3% and 95.8%.
In the same order, the values of `CN(C)CC1CCC/C(=C\c2ccc(OC(=O)c3ccc(Cl)cc3)cc2)C1=O` (stereo not given) are 97.7%, 99%, 51.4% and -21.7%.
In the same order, the values of `Cc1ccc(-c2cc3c(nn2)-c2ccccc2C3=O)cc1` are 98.6%, 88.7%, 92.8% and 94.8%.
As for `CCCCCCCn1c(=N)n(CC(=O)c2ccco2)c2ccccc21`, the inhibition with PEG-3 [1] was 102%; in the assay with PEG-3 [2], 100%; in the assay with Rat fibroblasts (CREF) [3], 95.9%; in the assay with Rat fibroblasts (CREF) [4] it was 98%.
In the same order, the values of `CCSc1nc2ccccc2n1C(=O)/C=C\c1ccc(OC)c(OC)c1` are 99.4%, 95.2%, 46.8% and 91.8%.
On the same counts, the results for `COc1cc(C(=O)N/N=C(\c2ccccc2)c2ccccn2)cc(OC)c1OC` are 72.6%, 74.9%, 72.1% and 63.3%.
As for `Cc1nn(-c2nc3ccccc3[nH]2)c(=O)c2ccccc12`, the inhibition in the assay with PEG-3 [1] was 97.5%; with PEG-3 [2], 96.4%; in the assay with Rat fibroblasts (CREF) [3], 100%; with Rat fibroblasts (CREF) [4] it was 101%.
On the same counts, the results for `Cc1ccc(OCC(=O)c2cc(C)n(-c3ccccc3)c2C)c([N+](=O)[O-])n1` are 77.6%, 74.5%, -20% and -61.9%.
Regarding `Nc1ccc(-c2nc3ccc(C(=O)O)cc3s2)cc1`, the inhibition in the assay with PEG-3 [1] was 98.2%; with PEG-3 [2], 98.9%; in the assay with Rat fibroblasts (CREF) [3] it was 89.1%; with Rat fibroblasts (CREF) [4], 90.5%.
On the same counts, the results for `CCCCCN1C=CC(=C2C(=O)c3ccccc3C2=O)C=C1` are 102%, 99.1%, 98.2% and 98.3%.
In the case of `c1ccc(-c2nc(-c3ccccn3)no2)cc1`, the inhibition in the assay with PEG-3 [1] was determined as 89.5%; with PEG-3 [2], 91.1%; with Rat fibroblasts (CREF) [3], 98%; in the assay with Rat fibroblasts (CREF) [4] it was 98.3%.
On the same counts, the results for `C(=N\Nc1ccc2ccccc2n1)/c1ccc2c(c1)OCCO2` are 98.4%, 96.2%, 53.6% and 101%.
Consider `CN(C)c1ccc(/C=C/c2ccc3ccccc3n2)cc1`, for which the inhibition in the assay with PEG-3 [1] stood at 96.6%; with PEG-3 [2], 96%; with Rat fibroblasts (CREF) [3], 96.6%; in the assay on Rat fibroblasts (CREF) [4], 95.8%.
With `O=c1c2ccccc2cnn1-c1nc2ccccc2[nH]1`, the inhibition came out at 98.4% with PEG-3 [1], 99.5% with PEG-3 [2], 101% in the assay with Rat fibroblasts (CREF) [3] and 100% in the assay on Rat fibroblasts (CREF) [4].
In the case of `COc1ccc(-n2cc(-c3ccccc3)c3c(N4CCOCC4)ncnc32)cc1`, the inhibition with PEG-3 [1] is 94.2%; with PEG-3 [2] it was 101%; with Rat fibroblasts (CREF) [3], 69.3%; with Rat fibroblasts (CREF) [4], 67.2%.
On the same counts, the results for `Cc1nc(SCC(=O)Nc2nc3ccccc3s2)c(C#N)c(C)c1C` are 95.4%, 89%, 97.8% and 97%.
In the same order, the values of `COC(=O)C1C=CC(OC2OC(COC(C)=O)C(OC(C)=O)C(OC(C)=O)C2OC(C)=O)n2c(=O)n(-c3ccccc3)c(=O)n21` (stereo not given) are 99.8%, 98.3%, 98.1% and 99.1%.
`Brc1ccc(N=Nc2ccc3ccccc3n2)cc1`: the inhibition with PEG-3 [1] worked out at 93.5%; in the assay with PEG-3 [2] it was 94.5%; in the assay with Rat fibroblasts (CREF) [3], 97.1%; in the assay with Rat fibroblasts (CREF) [4] it was 96.3%.
For `CC1=NOC(=O)/C1=C\c1ccc(-c2ccccc2Br)o1`, the inhibition in the assay with PEG-3 [1] is 99.2%; with PEG-3 [2], 98.5%; with Rat fibroblasts (CREF) [3], 94.2%; with Rat fibroblasts (CREF) [4], 53.8%.

In general, inhibition refers to the drop in the measured response relative to a control, in per cent.
